Where “and” joins values, the source holds several entries; their conditions need not be identical. Equal values may be shown once. More than one record can exist for a structure, and the calls need not agree. Calls of active or inactive are those of the source. Rule for the calls: active = hit-call score of the fitted dose curve at least 0.9, where 1 is the maximum; inactive = score below 0.9.

Read-out in the assay: Interferon-inducible T-cell alpha chemoattractant (ITAC), CXCL11 (gene 6373)
The assay is described as follows: BSK_BE3C_ITAC: BioMAP Diversity Plus: BE3C Assay for Interferon-inducible T-cell alpha chemoattractant (ITAC) Biomarker Activity (AID 2284279). Conditions: primary human bronchial epithelial cells. On the procedure: BSK_BE3C is a cell-based, multiplexed-readout assay that uses bronchial epithelial cell, a human lung primary cell, with measurements taken at 24 hours after chemical dosing in a 96-well plate.BSK_BE3C_ITAC is an assay component measured in the BSK_BE3C assay. It measures I-TAC antibody related to regulation of gene expression using ELISA technology.Data from the assay component BSK_BE3C_ITAC was analyzed at the endpoint, BSK_BE3C_ITAC, in the positive analysis fitting direction relative to DMSO as the negative control and baseline of activity. Using a type of binding reporter, gain or loss-of-signal activity can be used to understand protein changes. To generalize the intended target to other relatable targets, this assay endpoint is annotated to the 'cytokine' intended target family, where the subfamily is 'chemotactic factor'.
The levels of cell surface (or secreted, indicated by the prefix "s") biomarker endpoints were measured by ELISA. Overt cytotoxicity to cells in confluent adherent cultures (all systems other than the BT system) was assessed by measuring total protein levels using sulforhodamine B (SRB) staining in parallel cultures at the time of biomarker measurements, indicated as SRB endpoints. For proliferation assays for adherent cell types, individual cell types are cultured at sub-confluence and relative cell numbers quantified by SRB staining at time points optimized for each system (48 h: 3C and CASM3C systems; 72 h: BT and HDF3CGF systems; 96 h: SAg system). SRB was performed by staining cells with 0.1% SRB after fixation with 10% TCA and reading wells at 560 nm.Viability and proliferation of PBMC (T cells) was quantified by Alamar Blue reduction for the SAg and BT systems. For PBMC viability (referred to as PBMC Cytotoxicity within the assay endpoint names), cells were plated (75,000/well in a 96-well plate) and then chemical samples added for 1 h before addition of activators, SEB and TSST-1 (20 ng/mL final concentration each). Cells were incubated for 90 h. Then, Alamar Blue (20 uL/well) (Invitrogen, Cat DAL1100) was added for 6 h, and the plates were read with a fluorescence microplate reader at 546/580 nm (excitation/emission). For PBMC proliferation, cells were plated and activated as above but incubated for only 16 h prior to addition of Alamar Blue. Plates were read after 6 h.
`O=C(O)C(F)(F)C(F)(F)C(=O)O`: the result was inactive. In the case of `OCC(F)(F)OC(F)(F)C(F)(F)OC(F)(F)CO`, the outcome was inactive. As to `FC(F)(F)C(F)(C(F)(F)F)C(F)(F)C(F)(F)CC1CO1` (stereo unspecified), the outcome was inactive. Still for that read-out and setting: the result for `O=C(O)C=CC(F)(C(F)(F)F)C(F)(F)F` reads “inactive”; that for `CC(O)C(F)(F)C(F)(F)F` (stereo unspecified), “inactive”.

Take `O=C(O)C(F)(F)OC(F)(F)C(F)(F)OC(F)(F)C(=O)O`: the result was inactive. On to `O=S(=O)(F)C(F)(F)C(F)(F)C(F)(F)C(F)(F)C(F)(F)C(F)(F)C(F)(F)C(F)(F)F`, for which the outcome was inactive. Still for that read-out and setting: the result for `O=C(O)C(F)(F)OC(F)(F)C(F)(F)OC(F)(F)F` reads “inactive”. Consider `COC(=O)C(F)(F)C(F)(F)OC(F)(C(F)(F)F)C(F)(F)OC(F)=C(F)F` (stereo unspecified), for which the half-maximal activity concentration (AC50) (as a rule, the concentration giving half of the maximal activity seen) is 3.93 µM (active) and 4.84 µM (active). With `COP(=O)(CCC(=O)NCO)OC`, the outcome was inactive. Regarding `C=CC(=O)OCC(F)(F)C(F)F`, the outcome was inactive.

In the case of `NC(=O)C(F)(F)C(F)(F)F`, the result was inactive.

For `OCC(F)(F)OC(F)(F)C(F)(F)OC(F)(F)C(F)(F)OC(F)(F)F`, the result was inactive. Regarding `OCC(F)(F)OC(F)(F)C(F)(F)OC(F)(F)C(F)(F)OC(F)(F)CO`, the AC50 is 30 µM (active) and the result was inactive. Consider `O=C(O)C(F)(OC(F)(F)C(F)(F)C(F)(F)F)C(F)(F)F` (stereo unspecified), for which the result was inactive.

These data come from PubChem BioAssay (EPA / NIEHS).
